Assay results from ChEMBL document CHEMBL1157539, “Thousands of chemical starting points for antimalarial lead identification” (Nature, 2010).

Key:
Type in all cases: functional
[1] = tested on: Plasmodium falciparum; assay: GSK_TCMDC: Inhibition of Plasmodium falciparum 3D7 in whole red blood cells, using parasite LDH activity as an index of growth. Test compounds present at 2uM
[2] = tested on: Plasmodium falciparum; assay: GSK_TCMDC: Inhibition of Plasmodium falciparum Dd2 in whole red blood cells, using parasite LDH activity as an index of growth. Test compounds present at 2uM
[3] = tested on: HepG2; assay: GSK_TCMDC: Percent inhibition of human HepG2 cell line. Test compounds present at 10uM.

Compound: CCCOc1cccc(C(=O)N[C@@H](Cc2ccccc2)[C@H](O)CNCc2ccccc2OC)c1
- Inhibition [1]: 95%
- Inhibition [2]: 61%
- Inhibition [3]: 11%

Compound: N#Cc1cccc(C(=O)Nc2cccc(-c3ccc(CN4CCCC4)cc3)c2)c1.O=C(O)C(F)(F)F
- Inhibition [1]: 98%
- Inhibition [2]: 42%
- Inhibition [3]: 11%

Compound: CCN(CC)CCCN(CCCN(CC)CC)c1cc(C)nc(Nc2ccc3cc(Br)ccc3c2)n1.Cl
- Inhibition [1]: 100%
- Inhibition [2]: 73%
- Inhibition [3]: 12%

Compound: COc1cc(NC(=O)c2cccc([N+](=O)[O-])c2)cc(S(=O)(=O)c2ccc(Cl)cc2)c1
- Inhibition [1]: 88%
- Inhibition [2]: 23%
- Inhibition [3]: 0%

Compound: O=C(c1ccc(-c2ccc(-c3nc4ccccc4[nH]3)s2)cc1)N1CCCCC1CN1CCC(O)C1 (stereo not given)
- Inhibition [1]: 84%
- Inhibition [2]: 55%
- Inhibition [3]: 18%

Compound: O=C(O)C(F)(F)F.c1ccc2[nH]c(-c3ccc(-c4ccc(CNCCc5ccncc5)cc4)s3)nc2c1
- Inhibition [1]: 100%
- Inhibition [2]: 98%
- Inhibition [3]: 28%

Compound: COc1ccc(S(=O)(=O)NCC2CCCN(CCCCCNC(=O)/C=C/c3ccc(Cl)c(Cl)c3)C2)cc1 (stereo not given)
- Inhibition [1]: 81%
- Inhibition [2]: 1%
- Inhibition [3]: 53%

Compound: CCc1c[nH]c2c(N3CCCCS3(=O)=O)cc(C(=O)N[C@@H](Cc3ccccc3)[C@H](O)CNCc3cccc(OC)c3)cc12.O=CO
- Inhibition [1]: 86%
- Inhibition [2]: 91%
- Inhibition [3]: 0%

Compound: CS(=O)(=O)c1cccc(-c2ccc3oc(C(N)=O)c(NC(=O)c4cccs4)c3c2)c1
- Inhibition [1]: 86%
- Inhibition [2]: 77%
- Inhibition [3]: 11%

Compound: CN(C)CCNc1ncnc2c1[nH]c1ccc(Cl)cc12
- Inhibition [1]: 100%
- Inhibition [2]: 8%
- Inhibition [3]: 7%
